# Experimental data as given in PubChem BioAssay AID1345085 (National Center for Advancing Translational Sciences (NCATS), 2018).
# Inconclusive results are not listed. The source made the active and inactive calls. Calls follow the shape of the dose curve; as a rule, active = well fitted cell-killing curve with a large enough effect; inconclusive = small, poorly fitted or top-dose-only effect, or effect the other way; inactive = no such curve, though single readings can be large or run the other way.
# Test system: Jar
# Assay: Confirmatory qHTS for gynecologic anti-cancer compounds from libraries of approved drugs and bioactive compounds; also: nearly all actives have a fitted effect of over 55% in size
# Settings: gynecologic cancer cell panel viability, ATPlite luminescence, 48 h; series mostly up to 57.6 µM
# In short: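 IC50 values derive from an ATPlite ATP-content luminescence assay following 48 h treatment at 37 C. Each compound ran as an 11-concentration, threefold series (57.5 uM to 0.977 nM); HEK 293T served as control line for selectivity index.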
# Potency is read from the fitted curve at half-maximal effect.
row,Structure (SMILES),Potency
1,Nc1ccc(-c2ccc3ncc4ccc(=O)n(-c5cccc(C(F)(F)F)c5)c4c3c2)cn1,1.22 µM (active)
2,Cc1ccc(C(=O)N(CCCN)C(c2nc3cc(Cl)ccc3c(=O)n2Cc2ccccc2)C(C)C)cc1 (configuration not stated),0.0153 µM (active)
3,CNCc1ccc(-c2[nH]c3cc(F)cc4c3c2CCNC4=O)cc1,inactive
4,COc1ccc(OC)c(-c2nnc3ccc(-c4ccc(OC)c(O[C@@H]5CCOC5)c4)nn23)c1,12.2 µM (active)
5,O=C(CCCCCCC(=O)Nc1ccccc1)NO,3.85 µM (active)
6,CCN(CC)CCNC(=O)c1c(C)[nH]c(/C=C2\C(=O)Nc3ccc(F)cc32)c1C,25.1 µM (active)
7,CC(C)n1nc(-c2cc3cc(O)ccc3[nH]2)c2c(N)ncnc21,5.44 µM (active)
